# Laboratory results from ChEMBL document CHEMBL4513216, “Probing the Open Global Health Chemical Diversity Library for Multistage-Active Starting Points for Next-Generation Antimalarials” (ACS Infect Dis, 2020).
# Hit rate of the full screen: of about 69,000 compounds, about 8,600 (12%) showed an effect of 50% or more. The sample as a whole holds a higher share of strong results than the screen did.
# Test system: Plasmodium berghei
# Test: Screen against P. berghei liver stage (PbLuc), transformed with Luciferase, at 10uM
# Type: functional, HepG2
# Conditions: tested at 10 uM
row,Structure (SMILES),INHIBITION
1,Cc1cc(NC(=O)C(c2cccc(F)c2)N2CCOCC2)sn1 (centres undefined),-22.8%
2,CC(C)COCC1CN(Cc2ccc3c(c2)OCO3)Cc2ncn(C)c21 (centres undefined),55.1%
3,CC(C)CN1C(=O)C2(CCN(Cc3ccoc3)C2)c2ccccc21 (centres undefined),23.3%
4,COc1cccc(C(=O)N2C[C@@H](c3ccccc3)[C@@H]3NCCCC[C@@H]32)c1,5.11%
5,CC(NS(C)(=O)=O)C(=O)N1CCCN(Cc2cscn2)CC1 (centres undefined),48.9%
6,Oc1ccccc1CN1CCC(n2cc(-c3ccc(F)cc3)nn2)CC1,55%
7,CCC1c2ccsc2CCN1Cc1cc2c(cc1OC)OCCO2 (centres undefined),69.4%
8,CCc1nnc2n1CCN(CC(O)CN1CCC(C)CC1)C2 (centres undefined),30.3%
9,O=C(N1CCCC1)N1CCc2ncnc(C3CCOC3)c2CC1 (centres undefined),31.8%
10,COC(=O)[C@@H]1C[C@H](NC(=O)Cn2c(=O)cc(C)c3ccccc32)CN1C,-4.4%
11,CCOCc1cnc2n1CCN(C(=O)c1ccccc1)C2C (centres undefined),57.5%
12,CCN(CC)CCN(C)Cc1cn(C)nc1-c1ccc2c(c1)OCCO2,39.4%
13,CCCC(=O)N(C)c1cccc2ncccc12,77.8%
14,C[C@H](NC(=O)Cc1csc(-c2cccc(Cl)c2)n1)C(=O)O,35%
15,CC(=O)Nc1nc(CN2CCOC(Cn3cncn3)C2)cs1 (centres undefined),11.6%
16,c1ccc(CO[C@H]2CO[C@@]3(CCN(Cc4ccoc4)C3)C2)nc1,14.2%
17,CN(Cc1ccccc1)C(=O)CN1CCOC(Cn2cncn2)C1 (centres undefined),-9.37%
18,Cc1ccc(N2CCC(Nc3ccc4nnc(C)n4n3)CC2)nc1,58.7%
19,CC(C)(O)CCc1cccc(C(=O)NCc2nccs2)c1,56.3%
20,CCOCCCNC(=O)c1nc2c(s1)CCCN2c1ccc(C)nn1,35.8%
21,CNC(=O)[C@H]1CO[C@H]2CCN(Cc3ccc4ccccc4n3)C[C@H]2C1,50%
22,Cc1ccnn1CCC(=O)N1CCOC(CCc2ccccc2)C1 (centres undefined),44.3%
23,CCOc1ccc(Cl)c(C(=O)N2CCN(c3cnccn3)CC2)n1,52.7%
24,CS(=O)(=O)N1CCCC12CCCN(S(=O)(=O)c1cccc(F)c1)C2 (centres undefined),-2.35%
25,Cn1cnc(S(=O)(=O)N2CCCC2c2ccnc3nccn23)c1 (centres undefined),23.84%
26,Cn1cnnc1C1CCN(C(=O)CCCOc2ccccc2)CC1,28.8%
27,CC(NC1(CNC(=O)OC(C)(C)C)CCOCC1)c1ccccc1 (centres undefined),36.6%

row,Structure (SMILES),INHIBITION
1,CCCc1cnc(C)nc1N1CCC2(CCCO2)CC1,13.1%
2,O=C(CCc1ccco1)N1CCc2[nH]nc(COc3ccccc3)c2C1,32.7%
3,Cn1cc(C2CCCN2C(=O)Cn2c(=O)oc3ccccc32)cn1 (centres undefined),-19.1%
4,COc1ncccc1CN1CCc2[nH]cnc2C1CCSC (centres undefined),33.4%
5,CNc1nc2c(c(C(=O)N3CCCC3)n1)CN(C(=O)CCSC)CC2,-36.6%
6,CCCc1cc(NC2CCc3nc(C)nn3C2)n2ncnc2n1 (centres undefined),-2.23%
7,CCc1ccc(CN(C)Cc2nc(COc3ccccc3)no2)nc1,29.6%
8,CCN(C)CC(C)Cn1cnc(-c2ccccc2)c1C (centres undefined),-107%
9,Cc1ncc(CNCC(=O)NCC(F)(F)F)n1-c1ccccc1,41.5%
10,COc1ccc(CNC(=O)Nc2ccc(S(=O)(=O)C(F)F)cc2)cc1,66.2%
11,CC(=O)N1CCC(n2ccc(-c3cnc(NCC(C)C)nc3)n2)CC1,56%
12,O=C(NCC(=O)N1CCc2ccccc2C1)c1ccoc1,26.3%
13,COCC1CN(C(=O)c2ccoc2C)Cc2nccn2C1 (centres undefined),35.3%
14,O=C(C1CCOCC1)N1CCO[C@H]2[C@@H](OCc3ccncc3)CC[C@@H]21,43.3%
15,Cc1cc(C(=O)N2CC[C@@H](N(C)C)[C@@H]2Cc2ccccc2)no1,-2.35%
16,Cc1nn(-c2ccccc2)c2c1c(C(F)F)cc(=O)n2CC(=O)O,36.35%
17,O=C(Cn1cc(C(=O)O)cn1)Nc1c(Cl)cccc1Cl,22.6%
18,Cc1cccc(-n2nnnc2C2(NCc3ccco3)CCCCC2)c1,28.7%
19,Cc1nn(C)c(N(C)C)c1CNCCOc1ccc2c(c1)OCO2,-20.893%
20,CCc1noc(CN(C)C(=O)c2ccnc(OC3CCC3)c2)n1,55.4%
21,Cc1ccc(C(=O)N2CCCC(Nc3ccc(F)cc3)C2)cc1 (centres undefined),36%
22,Cc1ccc(-c2nc(CN3CCC(N4CCNC4=O)CC3)co2)cc1,26.5%
23,CCOC(=O)c1cnn(C2CCN(C(=O)CC3CCCC3)CC2)c1N,26.1%
24,O=C(NC1CCN(c2ncccc2F)C1)c1cccc(-n2ccnn2)c1 (centres undefined),-20.8%
25,O=c1[nH]nc(-c2cccs2)c2sc(N3CCOCC3)nc12,-29.5%
26,COc1ccccc1N1CCC(CNCc2cccc(O)c2)C1 (centres undefined),37.5%
27,CN(C)c1ncc(I)c(C2CCCCN2C)n1 (centres undefined),-0.232%
